Screening data as filed in PubChem BioAssay.
A selection: hits, their analogues and other compounds. The true share with any hit is near 1.6%.
KCNQ2 block – rat KCNQ2 potassium channel inhibitors, primary screen, cell-based, CHO-K1, FluxOR thallium flux, B-score. AID 2156, 2009. B-score at 10 µM. 310,000 compounds, 1.1% hits. Potassium voltage-gated channel subfamily KQT member 2 (Rattus norvegicus), O88943. 20 min; stronger effect = lower value;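 active means fluorescence ratio B-score at most minus 3 library SDs, with starting brightness B-score within 2 library SDs, cut at about -5.5 in these data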
KCNQ2 enhance – potentiators of rat KCNQ2 potassium channel; CHO-K1 KCNQ2, FluxOR thallium flux fluorescence; stronger effect = higher value; B-score at 10 µM; 310,000 compounds, 0.54% hits;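 active means fluorescence ratio B-score at least 3 SD of library B-scores, with initial fluorescence B-score within 3 of them, cut at about 5.3 in these data; same plate scores as AID 2156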;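 further: B-score of peak minus minimum over baseline fluorescence ratio after K+ and Tl+ stimulus; positive B-score means potentiation of KCNQ2 with more thallium influx and brighter signal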
Kir21 confirm – mouse Kir2.1 channel blockers, retest, confirmation, cell-based, FluxOR thallium flux, duplicate; 2,300 compounds, 41% hits; Tl flux remaining, % of negative control (stronger effect = lower value), % at 10 µM; AID 2032, 2009; shares compounds with KCNQ2 enhance; Kir2.1-expressing cells, FluxOR thallium flux fluorescence; stronger effect = lower value;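 active means Primary-screen hit whose thallium flux fell at least 3 control SD below untreated wells in both duplicates, with normal baseline fluorescence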
Target sequence (P35561 whole entry, looked up): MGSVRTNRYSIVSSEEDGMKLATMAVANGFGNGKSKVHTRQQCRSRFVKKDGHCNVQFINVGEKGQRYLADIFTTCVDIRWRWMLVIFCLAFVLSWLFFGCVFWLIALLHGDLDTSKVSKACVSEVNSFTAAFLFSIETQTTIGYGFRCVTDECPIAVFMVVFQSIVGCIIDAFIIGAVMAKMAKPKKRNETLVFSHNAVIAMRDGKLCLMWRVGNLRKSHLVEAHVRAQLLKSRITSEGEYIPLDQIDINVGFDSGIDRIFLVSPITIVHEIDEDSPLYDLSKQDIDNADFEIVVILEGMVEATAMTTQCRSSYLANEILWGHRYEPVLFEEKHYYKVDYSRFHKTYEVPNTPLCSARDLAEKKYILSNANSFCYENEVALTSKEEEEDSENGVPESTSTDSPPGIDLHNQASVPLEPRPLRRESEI
HEK293 Tl flux – parental HEK293 activity in Kir2.1 inhibitor counter-screen | parental HEK293 cells, FluxOR thallium flux fluorescence; 0% = unstimulated blank wells | FluxOR signal as % of negative control (100 = no effect), % at 10 µM | shares compounds with KCNQ2 enhance | 2,300 compounds, 19% hits;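 active means dye signal at least 3 control SD above or below untreated wells in both duplicates, raw fluorescence within 3, either direction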;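 further: percent is based on the flux ratio of peak minus minimum fluorescence over baseline F0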
CHO-K1 Tl ctr – nonspecific thallium flux increase in parental CHO-K1, confirmation, counter-screen for KCNQ2 potentiator project, cell-based, FluxOR thallium flux, duplicate; shares compounds with KCNQ2 enhance; parental CHO-K1 cells, FluxOR thallium flux fluorescence; zero = vehicle mean+3SD, 100% = vehicle-minus-blank window; activity increase over 3SD of controls, % at 10 µM; 1,200 compounds, 43% hits;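 active means signal rise of at least 3 SD above the untreated control mean, in both duplicate wells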;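 further: counter screen of KCNQ2 potentiator hits so any rise reflects channel-independent effects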
KCNQ1 pot spec – human KCNQ1 channel potentiation off-target, confirmation, selectivity assay for KCNQ2 potentiator project, cell-based, CHO, FluxOR thallium flux; shares compounds with KCNQ2 enhance; 1,200 compounds, 28% hits; activation over 3SD threshold, % at 10 µM; AID 2283, 2010; CHO KCNQ1 stable, FluxOR thallium flux fluorescence; beyond 3SD, as % of vehicle-control signal;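 active means fluorescence ratio rise of at least 3 SD of vehicle wells above their mean, in both replicate wells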
KCNQ2 pot conf – rat KCNQ2 channel potentiators, confirmation, cell-based, CHO, FluxOR thallium flux, duplicate. CHO-KCNQ2 cells, FluxOR thallium flux fluorescence. 1,200 compounds, 68% hits. AID 2287, 2010. potentiation, less the hit threshold, % at 10 µM. shares compounds with KCNQ2 enhance;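 active means fluorescence ratio rising 3 SD or more over the vehicle control mean in both replicates, plus primary screen hit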;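 further: peak minus minimum thallium fluorescence divided by baseline after K/Tl stimulus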
Kir21 spec – mouse Kir2.1 channel activation off-target, confirmation, selectivity assay for KCNQ2 potentiator project, cell-based, HEK293, FluxOR thallium flux; shares compounds with KCNQ2 enhance; HEK293 Kir2.1, FluxOR thallium flux fluorescence; 1,200 compounds, 2% hits; activity over 3SD threshold, % at 10 µM;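 active means fluorescence ratio rise of at least 3 SD above the vehicle-control mean, seen in both replicates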
KCNQ2 W236L MoA – potentiators of retigabine-insensitive KCNQ2 W236L, mechanism study for KCNQ2 potentiator project, cell-based, rat KCNQ2 W236L, CHO, automated patch clamp; shares compounds with KCNQ2 enhance; automated patch clamp current; current increase over 3SD of negative controls (%), stronger effect = higher value, % at 25 µM; 940 compounds, 10% hits;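 active means current increase at least 3 SD of the untreated controls above them in both duplicate recordings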
Hits are given with their value.

`CC(C)[C@@H]1CC[C@@H](C)C[C@H]1OC(=O)C[n+]1cc(-c2ccc(Cl)cc2)n2c1CCCCC2` gave KCNQ2 block inactive, Kir21 confirm 25% and HEK293 Tl flux inactive.
`Cc1cc(C)c(NC(=O)CNC(=O)COC(=O)CN2C(=O)NC3(CCCC3)C2=O)c(C)c1` gave KCNQ2 block inactive and KCNQ2 enhance inactive.
Screening CN(C)CCNC(=O)COc1ccc(C23CC4CC(CC(C4)C2)C3)cc1 returned KCNQ2 block inactive, Kir21 confirm 41% and HEK293 Tl flux inactive.
For Cc1ccc(-c2csc(=S)[nH]2)cc1 the results were KCNQ2 block inactive, KCNQ2 enhance 22.5, Kir21 confirm inactive, HEK293 Tl flux 538.0%, CHO-K1 Tl ctr inactive, KCNQ1 pot spec 23.2, KCNQ2 pot conf 83.9, Kir21 spec 11.2 and KCNQ2 W236L MoA inactive.
For Nc1c(-c2ccccc2Cl)cnn1-c1cccc([N+](=O)[O-])c1 the results were KCNQ2 block inactive, KCNQ2 enhance 5.3, Kir21 confirm inactive, HEK293 Tl flux 127%, CHO-K1 Tl ctr inactive, KCNQ1 pot spec inactive, KCNQ2 pot conf 2.3, Kir21 spec inactive and KCNQ2 W236L MoA inactive.
For Cc1nc(C)c(-c2ccn(C(=O)NC(C)C)n2)s1 the results were KCNQ2 block inactive and KCNQ2 enhance inactive.
For O=C(OCc1ccc(Cl)c(Cl)c1)c1ccccn1 the results were KCNQ2 block inactive and KCNQ2 enhance inactive.
For COc1ccc(CCNCC(O)COc2ccc(OC)cc2C(C)(C)C)cc1 (stereo not given) the results were KCNQ2 block inactive, Kir21 confirm 56.0% and HEK293 Tl flux inactive.
For CCC1=NN(C(=O)c2ccccc2O)C(O)(c2ccccc2)C1 (stereo not given) the results were KCNQ2 block inactive, KCNQ2 enhance 10.5, Kir21 confirm inactive, HEK293 Tl flux 148.5%, CHO-K1 Tl ctr inactive, KCNQ1 pot spec inactive, KCNQ2 pot conf 14.2, Kir21 spec inactive and KCNQ2 W236L MoA inactive.
`S=C(NCc1ccc(Cl)cc1)Nc1ccncc1` gave KCNQ2 block inactive.
For CC(C)NC(=O)CN(C(=O)CCC(=O)Nc1nccs1)c1ccc(C(C)C)cc1 the results were KCNQ2 block inactive and KCNQ2 enhance inactive.
`CN(C)C1C(=O)c2ccccc2C1=O` gave KCNQ2 block inactive and KCNQ2 enhance inactive.
For CCOC(=O)C1=C(C)NC(=O)NC1c1cn(-c2ccccc2)nc1-c1cccs1 (stereo not given) the results were KCNQ2 block inactive.
Screening CC(C)(C)n1nnnc1C(c1ccncc1)N1CCCCCC1 (stereo not given) returned KCNQ2 block inactive.
For O=C(COCC(=O)NCc1ccccc1)NCc1ccccc1 the results were KCNQ2 block inactive and KCNQ2 enhance inactive.
For Cc1nn(C(C)C(=O)N2CCN(c3ccccn3)CC2)c(=O)c2cc3occc3n12 (stereo not given) the results were KCNQ2 block inactive and KCNQ2 enhance inactive.
Screening O=C(Nc1ccc(N2CCOCC2)cc1N1CCOCC1)c1cccc([N+](=O)[O-])c1 returned KCNQ2 block inactive.
O=C(Nc1ccccc1)Nc1ncc([N+](=O)[O-])s1 was read as KCNQ2 block inactive, KCNQ2 enhance 7.8, Kir21 confirm inactive, HEK293 Tl flux inactive, CHO-K1 Tl ctr inactive, KCNQ1 pot spec 90, KCNQ2 pot conf 15, Kir21 spec inactive and KCNQ2 W236L MoA inactive.
For Cc1cc(C(F)(F)F)nn1Cc1n[nH]c(=S)n1-c1ccc(F)cc1 the results were KCNQ2 block inactive and KCNQ2 enhance inactive.
For Cc1cccc(NC(=O)c2cc(-c3cccnc3)nc3c(C)cccc23)n1 the results were KCNQ2 block inactive and KCNQ2 enhance inactive.
CCN(CC(=O)Nc1ccc2c(c1)OCCO2)S(=O)(=O)c1ccc(F)cc1 was read as KCNQ2 block inactive.
Screening O=C(COC(=O)CCC(=O)c1ccc(F)cc1)Nc1ccc2[nH]c(=O)[nH]c2c1 returned KCNQ2 block inactive.
For COc1ccc(C(=O)/C=C/c2cccc(OCc3ccccc3)c2)cc1CSCC(=O)O the results were KCNQ2 block inactive, Kir21 confirm 74% and HEK293 Tl flux inactive.
For CC(CCc1ccccc1)NC(=O)CC(C)c1ccccc1 (stereo not given) the results were KCNQ2 block inactive, Kir21 confirm 56% and HEK293 Tl flux inactive.
Screening Cc1ccc(S(=O)(=O)Oc2ccccc2/C=N/NC(N)=S)cc1 returned KCNQ2 block inactive and KCNQ2 enhance inactive.
For CCOc1cc(N2CCOCC2)c(OCC)cc1NC(=O)COC(=O)c1ccccc1C the results were KCNQ2 block inactive and KCNQ2 enhance inactive.
Screening OCCN1CCN(c2nc(-c3ccccc3)c3cc(Cl)ccc3n2)CC1 returned KCNQ2 block inactive.
CCn1c(CNc2ccc(Cl)cc2)nnc1SCc1ccccc1 was read as KCNQ2 block inactive, Kir21 confirm 63% and HEK293 Tl flux inactive.
Screening Cc1ccc(C)c(S(=O)(=O)Nc2ccc(O)cc2)c1 returned KCNQ2 block inactive and KCNQ2 enhance inactive.
For CCOc1ccc(CNC(=S)Nc2ccccc2)cc1Cl the results were KCNQ2 block inactive.
`CCCN1CCC2(CC1)NC(C(=O)O)Cc1c2[nH]c2ccccc12` (stereo not given) gave KCNQ2 block inactive.
